Laboratory results from the supplement of paper PMC7156485.
± gives the standard deviation of the averaged measurements.

The compounds below were run on HCC1569 (assay: cell number relative to DMSO (% of DMSO); higher = more cells (less growth inhibition / toxicity)). Settings: concentration: 10 µM; 24 h.
Outline: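 After 24 h at 37 °C with compounds at 10 µM, in triplicate, HCC1569 and TDF cells were fixed with 3.7% formaldehyde. Immunostaining used a rabbit anti-H1.0 antibody and an AlexaFluor 647 secondary, with DAPI, and six fields per well were imaged at ×10. H1.0 nuclear intensity or cell number is presented as percent of the plate control, from the median of replicates, with HCC1569 values smoothed for positional effects.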
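Note: TDF denotes transformed human dermal fibroblasts of mesenchymal origin.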

SMILES	cell number
CS(=O)c1ccc(-c2nc(-c3ccc(F)cc3)c(-c3ccncc3)[nH]2)cc1.Cl (stereo not given)	88.9
CN(C)c1nc(N(C)C)nc(N(C)C)n1 [Altretamine]	103.1 ± 0.68
CCCN(CCC)CC1CCCCN1CCNC(=O)N1c2ccccc2C(=O)Nc2cccnc21 (stereo not given)	98.5
C=CCc1ccc(O)c(OC)c1 [Eugenol]	103
CC(=O)OCC1=C(C(=O)[O-])N2C(=O)C(NC(=O)CSc3ccncc3)C2SC1.[Na+] (stereo not given) [Cephapirin sodium]	101
CCn1nc(C(=O)O)c(=O)c2cc3c(cc21)OCO3 [Cinoxacin]	97.6
COc1cc2c(cc1OC)CC(=O)N(CCCN(C)C[C@H]1Cc3cc(OC)c(OC)cc31)CC2.Cl	100
CC1CCC2(C(=O)O)CCC3(C)C(=CCC4C5(C)CCC(O)C(C)(C)C5CCC43C)C2C1C (stereo not given) [Ursolic acid]	100
CS(=O)(=O)CCNCc1nc(-c2ccc3ncnc(Nc4ccc(OCc5cccc(F)c5)c(Cl)c4)c3c2)cs1.Cl.Cl	88.4
CCN(Cc1ccncc1)C(=O)C(CO)c1ccccc1 (stereo not given) [Tropicamide]	104 ± 5.5
O=C1C=C(CO)OCC1=O [5-hydroxy-2-(hydroxymethyl)-4H-pyran-4-one]	105
CC(=O)OCC(=O)C1(O)CCC2C3CCC4=CC(=O)CCC4(C)C3C(O)CC21C (stereo not given) [Hydrocortisone 21-acetate]	99.8
Cl.NCc1c[nH]c(=S)n1[C@H]1CCc2c(F)cc(F)cc2C1	99.6
COc1cc2ncnc(Nc3ccc(Cl)cc3Cl)c2cc1OC [Ste11 MAPKKK Activation Inhibitor]	83.8
Nc1ccc(-c2cccc3c(=O)cc(N4CCOCC4)oc23)cc1	78.1
NC(N)=NCc1cccc(I)c1 [N-(3-iodobenzyl)guanidine]	108
CC1(NCC(O)COc2cccc3[nH]ccc23)CCC(C(C)(C)NC(=O)CBr)CC1 (stereo not given) [Pindobind-5HT1A]	61.4
CC12CCC(=O)C=C1C=CC1C2CCC2(C)C1CCC21CCC(=O)O1 (stereo not given) [Canrenone]	99.6
O=C(c1ccc2c(c1)OCCO2)N1CCCCC1	105
COc1ccc(C=Cc2cc(OC)cc(=O)o2)cc1 [Yangonin]	98.9

SMILES	cell number
CCCCCC(O)CC=C1C(=O)C=CC1CC=CCCCC(=O)O (stereo not given) [D12-Prostaglandin J2]	108
CC(=O)O.NC(=NCCCC(N)C(=O)O)NO [NG-Hydroxy-L-arginine acetate]	97.8
CNC(=O)c1ccccc1Sc1ccc2c(C=Cc3ccccn3)n[nH]c2c1 [Axitinib]	67.8
OCC1OC(n2cnc3c(NC4CCCC4)ncnc32)C(O)C1O (stereo not given) [N6-Cyclopentyladenosine]	99.8
O=C1NC(=O)c2c1c(-c1ccccc1)cc1[nH]c3ccc(O)cc3c21	59.9
COc1cccc(/C=N/CC/N=C/c2cccc(OC)c2[O-])c1[O-].[Cl-].[Mn+2]	99.1
CCOC(=O)Oc1c(OC)cc(C(=O)OC2CC3CN4CCc5c([nH]c6cc(OC)ccc56)C4CC3C(C(=O)OC)C2OC)cc1OC (stereo not given) [Syrosingopine]	94.7
NC(=S)NCCCC(N)C(=O)O (stereo not given) [Thiocitrulline]	104
O.Oc1cc(O)c2c(c1)OC(c1ccc(O)c(O)c1)C(O)C2 (single isomer, unassigned; (+)) [(+)-Catechin Hydrate]	98.9
O=c1ccc2ccc(O)c(O)c2o1 [Daphnetin]	106
CCN1CCCC1CNC(=O)c1cc(S(N)(=O)=O)ccc1OC (single isomer, unassigned; (-)) [(-)-Sulpiride]	99.4
CC(=O)Oc1ccc(C(c2ccc(OC(C)=O)cc2)c2ccccn2)cc1 [Bisacodyl]	94.2
CC(C)C(=O)Nc1ncc(-c2cc(C(F)F)nn2-c2c(Cl)cccc2Cl)s1	75.5
Cc1ccccc1C(=O)c1ccc(Nc2ccc(Br)cc2N)cc1Cl	97.3
O=C([O-])c1cc(=O)c2c(OCC(O)COc3cccc4oc(C(=O)[O-])cc(=O)c34)cccc2o1.[Na+].[Na+] [Disodium Cromoglycate]	98.4
CC(C)=CCCC(C)=CCCC(C)=CCCC(C)=CCCC(C)=CCCC(C)=CCCC(C)=CCCC(C)=CCCC(C)=CCO [Solanesol]	104
O=C1NC(=O)C(=Cc2cccc(C(F)(F)F)c2)S1 [PIM1/2 Kinase Inhibitor V]	102
CC1OC(n2cc(F)c(=O)[nH]c2=O)C(O)C1O (stereo not given) [Doxifluridine]	88.3
CCCCN1CCCC[C@H]1C(=O)Nc1c(C)cccc1C.Cl	104
Cl.O.O=C(O)CN(CCN(CC(=O)O)Cc1ccccc1O)Cc1ccccc1O	105
